# Cruzain noTriton: cruzain (T. cruzi) inhibition without detergent; 200,000 compounds, 2.3% hits; purified cruzain, Z-FR-AMC fluorescence, no detergent; P25779; Potency, µM, for inactives: max response, negative = inhibition, hits mostly inhibitors;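 further: plate controls were enzyme without inhibitor for no effect and buffer without enzyme for full effect; nearly all actives have a fitted effect of over 40% in size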
# Target sequence (P25779 123-467 limits assumed): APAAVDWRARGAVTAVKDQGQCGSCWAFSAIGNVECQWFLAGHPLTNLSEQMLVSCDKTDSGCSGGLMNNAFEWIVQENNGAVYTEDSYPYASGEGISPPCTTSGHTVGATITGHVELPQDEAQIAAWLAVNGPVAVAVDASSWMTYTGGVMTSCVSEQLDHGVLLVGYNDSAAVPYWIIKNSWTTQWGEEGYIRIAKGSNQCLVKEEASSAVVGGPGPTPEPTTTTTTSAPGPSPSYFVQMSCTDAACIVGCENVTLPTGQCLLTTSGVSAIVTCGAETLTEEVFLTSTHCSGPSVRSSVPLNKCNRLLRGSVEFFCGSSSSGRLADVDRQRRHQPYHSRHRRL
#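 Purified cruzain at 1.5 nM, pre-incubated 15 min with compound at room temperature in 100 mM sodium acetate pH 5.5, 5 mM DTT, 0.00005% Triton X-100. Reaction started with 2 uM Z-FR-AMC; AMC fluorescence increase over 60 s gives rate.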
# NS1 inh: inhibitors of influenza NS1 protein function | AID 2326 | 270,000 compounds, 0.4% hits | Potency, µM (doses to about 46.1 µM), inactives show top-dose activity, positive = more growth; calls by dose curve; further: actives are rising curves; nearly all actives have a fitted effect of over 50% in size
#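 Growth recovery, yeast-based: influenza A NS1 expressed in S. cerevisiae causes slow growth, and suppressors are detected by OD600. The parent strain without NS1 is used as positive control.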
# Cruzain inh Det: inhibitors of Trypanosoma cruzi cruzain with detergent | purified cruzain, Z-FR-AMC fluorescence, 0.01% Triton | P25779 | Potency, µM, without a hit: max response, negative = inhibition, usual class: inhibitors | 200,000 compounds, 0.43% hits;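 further: plate controls were neutral wells for no effect and buffer without enzyme for full effect; nearly all actives have a fitted effect of over 40% in size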
#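 Detergent-containing run (0.01% Triton X-100) in acetate buffer pH 5.5 with 5 mM DTT: enzyme at 1.5 nM final, 15 min compound preincubation at room temperature, then 2 uM Z-FR-AMC substrate. Activity taken as 60 s fluorescence increase at 360/450 nm.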
# Numbers without * were called inactive; ? = inconclusive; nt = no result shown. This excerpt belongs to a sample that is enriched for hits. Unless noted, the call rests on the fitted dose curve; in most records, active means well fitted curve in the direction sought with a large enough effect; inconclusive means small, poorly fitted or top-dose-only effect, or another doubt; inactive means no such curve, though single readings can be large; an effect the other way counts as inactive or inconclusive. Potency means the concentration at half of the fitted maximal effect.
SMILES,Cruzain noTriton,NS1 inh,Cruzain inh Det
O=S(=O)(c1ccccc1)c1nc(-c2ccco2)oc1NCc1ccco1,-7%,-33%,-9%
COc1ccccc1-c1nnc(SCC(=O)c2ccc(F)cc2)n1-c1ccccc1,?,nt,-5%
CC(C)c1ccc(Nc2ncnc3onc(-c4ccc(F)cc4)c23)cc1,-7%,nt,-14%
COc1ccc(-n2c(C)c([N+](=O)[O-])c3ccc(O)c(CN(C)C)c32)cc1,25µM*,?,-21%
O=C(CSc1nc(-c2ccccc2)nc2ccccc12)Nc1nccs1,?,-33%,-2%
Cc1ccccc1NC(=O)c1ccc(N/N=C/c2ccccc2O)c([N+](=O)[O-])c1,10µM*,9%,0%
O=C1CSC2(C(=O)N(Cc3c(F)cccc3Cl)c3ccccc32)N1c1ccc(F)c(F)c1 (stereo not given),-19%,nt,-7%
CCN(CC)c1nc(C#N)cc(-c2ccc(OC)cc2)n1,-14%,-6%,-14%
CCOC(=O)c1c(-c2ccccc2)oc2ccc(NS(=O)(=O)c3ccc(C(C)C)cc3)cc12,20µM*,nt,-3%
Cc1ccc2nc(N3CCN(c4ccccc4)CC3)c3nnnn3c2c1,-2%,nt,0%
CCN(CC)CCCNC(=S)N1CCN(c2nc3ccccc3n2CC)CC1,nt,20%,nt
Cc1ccc(C)c(NC(=O)CSc2nc(-c3ccccc3)c(C#N)c(=O)[nH]2)c1,2%,nt,-3%
CCc1nnc(NC(=O)CSc2nc(-c3ccc(F)cc3)cc(-c3ccccc3)c2C#N)s1,7.9µM*,21%,0%
COc1ccc(CNc2ncnc3ccc(-c4c(C)noc4C)cc23)c(OC)c1,-4%,nt,-3%
c1ccc(Nc2nc3ccccc3[nH]2)nc1,10µM*,-33%,25µM*
O=C1CSC(c2cn(-c3ccccc3)nc2-c2cc3ccccc3o2)N1Cc1ccccc1 (stereo not given),?,8%,4%
O=C(Nc1nccs1)C1CCCN1S(=O)(=O)c1ccc(Cl)cc1 (stereo not given),1%,3%,3%
O=C1NC(=O)/C(=C\c2ccccc2Oc2ccc(F)c(F)c2)S1,25µM*,7%,-7%
O=C1c2ccccc2C(=O)N1CCCCN1CCN(CCCCN2C(=O)c3ccccc3C2=O)CC1,nt,4%,nt
Cc1ccc(-c2c(C(=O)N3CCN(c4cccc(C)c4C)CC3)oc(=O)c3ccccc23)cc1,?,nt,-5%
O=S(=O)(Nc1cccc(-c2cn3cccnc3n2)c1)c1ccccc1,?,12%,-21%
O=C(N/N=C\c1ccc2c(c1)CCC2)c1ccccc1O,-11%,-8%,0%
COc1cc(/C=N/NC(N)=O)cc(Br)c1OCc1ccccc1C,20µM*,2%,3%
C[C@@]12C=Cc3occc3C1CC[C@@]13C[C@@H](CCC12)[C@@](O)(CO)C3 (stereo not given in full),-1%,nt,1%
COc1cccc(OC)c1-c1nn2c(-c3cc(-c4ccccc4)n[nH]3)nnc2s1,20µM*,6%,1.8µM*
SMILES,Cruzain noTriton,NS1 inh,Cruzain inh Det
Cc1nc2ccccc2c(=O)n1NC(=O)c1c(O)c2c(n(CC(C)C)c1=O)CCCC2,-3%,-121%,-9%
CC(=O)N1CCN(c2ccc(NC(=O)c3ccc(N4CCCC4)c([N+](=O)[O-])c3)cc2Cl)CC1,13%,2%,1%
CC(=O)NCCNc1nc(-c2ccccc2C(F)(F)F)nc2ccccc12,-6%,nt,0%
CCCN(CCC)S(=O)(=O)c1ccc(C(=O)Nc2cccc(-c3nc4ccccc4[nH]3)c2)cc1,7.9µM*,nt,-1%
O=C(NC(=S)Nc1ccccc1N1CCOCC1)c1ccco1,-4%,-5%,-7%
COC(=O)CSc1nc2c(c(-c3ccco3)c1C#N)CCCC2,20µM*,-53%,28µM*
O=C(/C=C/Nc1ccc(S(=O)(=O)Nc2ncccn2)cc1)c1cccs1,nt,5%,nt
CC(=O)[C@H](C(=N)C#N)C(=O)Nc1ccccc1,8%,6%,1%
CN(C)c1ccc(N)cc1,-2%,nt,0%
CCCN=C1N/C(=C\c2ccco2)C(=O)N1c1ccccc1,-12%,1%,-12%
Cc1cc(O)c(CN2CCN(c3ccccc3)CC2)c2oc(=O)cc(C)c12,?,nt,-20%
NC(=S)N/N=C/c1ccc(-c2cccc([N+](=O)[O-])c2)o1,3.2µM*,-1%,2.8µM*

# Source: PubChem BioAssay
